# Laboratory results taken from PubChem BioAssay.
# Calls of active or inactive are those of the source.
# How the values were obtained:
# [1] = E. coli DRC41 culture turbidity changes, primary screen, E. coli filamentation inducer project, strain DRC41, OD650, 48 h (AID 1152);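 also: E. coli MC1000 strain DRC41 lacking acrAB efflux pump and sulA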; conditions: E. coli DRC41 (acrAB sulA), higher = more signal, called active from +8 up or from −8 down
# [2] = small-molecule binders of probe aLefty1, primary screen, biochemical, small-molecule microarray, 635/667 nm fluorescence (AID 1153); conditions: higher = more signal;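 also: score merges spot fluorescence with signal-to-noise ratio from the scanned slide images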
# [3] = PSAC antagonists in infected red cells, primary screen, cell-based, P. falciparum Indochina, OD700, 1 h (AID 1154); conditions: P. falciparum Indochina infected RBC osmotic lysis, higher = more signal, called active from +8 up or from −8 down
# [4] = PSAC antagonists in infected red cells, primary screen, cell-based, P. falciparum Indochina, OD700, 2 h (AID 1155);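 also: lysis reports solute entry through the parasite surface anion channel PSAC; channel blockers reduce lysis of infected cells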; conditions: P. falciparum Indochina infected erythrocytes, osmotic lysis OD700; higher = more signal, called active from +8 up or from −8 down
# [5] = osmotic lysis modulators in infected erythrocytes, primary screen, PSAC antagonist project, cell-based, P. falciparum Indochina, OD700, 3 h (AID 1156); conditions: higher = more signal, called active from +8 up or from −8 down
# [6] = PSAC antagonists in infected red cells, primary screen, cell-based, P. falciparum Indochina, OD700, 18 h (AID 1157); conditions: P. falciparum Indochina infected erythrocytes, osmotic lysis OD700, 18 h; higher = more signal, called active from +8 up or from −8 down
# [7] = modulators of S6 phosphorylation in cells, primary screen, cell-based, A549, cytoblot, luminescence, serum-stimulated (AID 1158); conditions: A549 phospho-S6 cytoblot, 5 h, higher = more signal;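 also: serum-stimulated A549 lung adenocarcinoma cells; signal is phosphorylated S6 detected by cytoblot immunostaining with HRP secondary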
# [8] = molecular target: NADPH oxidase 2 (Homo sapiens) (UniProt P04839); assay: NOX2-dependent H2O2 signal modulators, primary screen, NOX inhibitor project, cell-based, HEK293-NOX2, PMA-stimulated, Amplex Red fluorescence (AID 1159); conditions: 45 min, higher = more signal, called active from +8 up or from −8 down; also: test concentration not given here
# Sequence of NADPH oxidase 2 (Homo sapiens) (P04839 whole entry, looked up): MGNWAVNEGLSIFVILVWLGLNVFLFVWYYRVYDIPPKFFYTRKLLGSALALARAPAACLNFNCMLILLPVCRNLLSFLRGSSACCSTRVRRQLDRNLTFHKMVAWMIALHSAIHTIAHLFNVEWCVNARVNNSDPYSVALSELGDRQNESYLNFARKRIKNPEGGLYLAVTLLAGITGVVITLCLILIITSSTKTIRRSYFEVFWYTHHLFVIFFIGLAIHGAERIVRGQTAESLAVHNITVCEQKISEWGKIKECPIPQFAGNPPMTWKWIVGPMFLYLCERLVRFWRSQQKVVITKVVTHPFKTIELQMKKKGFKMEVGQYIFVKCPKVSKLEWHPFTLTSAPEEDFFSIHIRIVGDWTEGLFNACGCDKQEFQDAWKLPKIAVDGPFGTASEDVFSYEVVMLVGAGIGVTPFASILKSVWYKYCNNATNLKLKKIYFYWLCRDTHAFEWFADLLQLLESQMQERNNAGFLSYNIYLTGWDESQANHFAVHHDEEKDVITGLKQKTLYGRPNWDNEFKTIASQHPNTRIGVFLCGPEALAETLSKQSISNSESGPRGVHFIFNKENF
# [9] = molecular target: NADPH oxidase 4 (Homo sapiens) (UniProt Q9NPH5); assay: NOX4-dependent H2O2 signal modulators, primary screen, NOX inhibitor project, cell-based, HEK293-NOX4, tetracycline-induced, Amplex Red fluorescence (AID 1160); conditions: 45 min, higher = more signal, called active from +8 up or from −8 down
# Sequence of NADPH oxidase 4 (Homo sapiens) (Q9NPH5 whole entry, looked up): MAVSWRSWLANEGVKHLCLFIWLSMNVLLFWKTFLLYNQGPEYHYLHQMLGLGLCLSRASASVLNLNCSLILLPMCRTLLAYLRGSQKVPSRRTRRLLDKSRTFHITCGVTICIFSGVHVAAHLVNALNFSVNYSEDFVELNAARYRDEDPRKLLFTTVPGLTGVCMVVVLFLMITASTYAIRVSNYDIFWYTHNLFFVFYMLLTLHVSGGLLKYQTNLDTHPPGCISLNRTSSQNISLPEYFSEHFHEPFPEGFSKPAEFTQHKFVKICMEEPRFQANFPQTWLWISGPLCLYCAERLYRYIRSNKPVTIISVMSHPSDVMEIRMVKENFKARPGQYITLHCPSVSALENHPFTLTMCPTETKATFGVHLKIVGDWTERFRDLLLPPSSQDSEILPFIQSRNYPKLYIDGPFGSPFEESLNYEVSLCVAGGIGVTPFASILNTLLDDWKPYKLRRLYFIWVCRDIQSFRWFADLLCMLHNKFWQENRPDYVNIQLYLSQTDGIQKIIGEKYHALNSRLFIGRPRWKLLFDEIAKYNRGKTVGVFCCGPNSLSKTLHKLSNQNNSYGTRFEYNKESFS
# [10] = molecular target: NADPH oxidase 5 (Homo sapiens) (UniProt Q96PH1); assay: NOX5-dependent H2O2 signal modulators, primary screen, NOX inhibitor project, cell-based, HEK293-NOX5, Amplex Red fluorescence (AID 1161); conditions: HEK293-NOX5, ionomycin, 45 min, higher = more signal
# Sequence of NADPH oxidase 5 (Homo sapiens) (Q96PH1 whole entry, looked up): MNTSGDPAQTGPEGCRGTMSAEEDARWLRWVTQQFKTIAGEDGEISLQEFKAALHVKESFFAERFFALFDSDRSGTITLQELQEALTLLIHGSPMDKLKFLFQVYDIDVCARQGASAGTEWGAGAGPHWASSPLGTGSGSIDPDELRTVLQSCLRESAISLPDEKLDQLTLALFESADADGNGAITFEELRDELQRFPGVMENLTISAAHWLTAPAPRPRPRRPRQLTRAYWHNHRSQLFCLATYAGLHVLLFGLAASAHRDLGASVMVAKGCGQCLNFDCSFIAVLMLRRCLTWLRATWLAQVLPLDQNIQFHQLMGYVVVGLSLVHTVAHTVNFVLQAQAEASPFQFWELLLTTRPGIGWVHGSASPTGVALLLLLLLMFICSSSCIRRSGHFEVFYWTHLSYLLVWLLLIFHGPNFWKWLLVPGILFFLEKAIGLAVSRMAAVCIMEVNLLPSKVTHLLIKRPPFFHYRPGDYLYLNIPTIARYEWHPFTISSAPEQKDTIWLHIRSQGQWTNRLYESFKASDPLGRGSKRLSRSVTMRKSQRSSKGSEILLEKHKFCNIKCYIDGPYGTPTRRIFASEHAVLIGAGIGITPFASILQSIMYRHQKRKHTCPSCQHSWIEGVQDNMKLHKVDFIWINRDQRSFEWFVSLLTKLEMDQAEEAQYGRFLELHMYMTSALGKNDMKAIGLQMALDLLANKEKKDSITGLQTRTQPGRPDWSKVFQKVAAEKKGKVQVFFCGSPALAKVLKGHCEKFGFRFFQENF
Compound,z-score [1],composite z-score [2],z-score [3],z-score [4],z-score [5],z-score [6],z-score [7],z-score [8],z-score [9],z-score [10]
CON=C[C@@H](NS(=O)(=O)c1ccc(C)cc1)[C@H](C)C=CCC(=O)OC,-1.47 (inactive),-0.0984,0.553 (inactive),0.849 (inactive),-0.459 (inactive),0.539 (inactive),0.22,-0.153 (inactive),-0.345 (inactive),-0.415
O=C1C=C[C@@H](O)[C@@H]2[C@@H]3C(=O)N(C[C@@H]4CCCO4)C(=O)[C@@H]3CC[C@@H]12,0.0413 (inactive),0.0313,1.08 (inactive),0.979 (inactive),-0.0029 (inactive),0.281 (inactive),-0.382,1.71 (inactive),-0.0876 (inactive),0.283
CCc1cc2c(nc1CC)CCN(CCC(C)=NO[C@H](C)c1cn([C@@H]3COC[C@H]3O)nn1)C2,0.211 (inactive),0.199,1.34 (inactive),0.72 (inactive),0.322 (inactive),0.367 (inactive),-0.656,-0.539 (inactive),-0.138 (inactive),0.779
C[C@@H](c1ccccc1)N1C(=O)[C@H]2[C@H]3[C@H](O)[C@H](O)CC(=NO[C@@H]4O[C@H](CO)[C@@H](O)[C@H](O)[C@H]4O)[C@H]3CC[C@H]2C1=O,0.391 (inactive),1.16,-0.483 (inactive),-0.205 (inactive),-0.0944 (inactive),-0.0378 (inactive),-0.0015,1.5 (inactive),-1.93 (inactive),-0.63
CCOC(=O)CCN1C(=O)[C@H]2[C@H]3[C@H](O)[C@H](O)CC(=NOCC(C)C)[C@H]3CC[C@H]2C1=O,0.867 (inactive),-0.0519,0.0425 (inactive),-0.153 (inactive),0.298 (inactive),0.304 (inactive),-0.0487,-0.864 (inactive),0.148 (inactive),0.444
CO[C@@H]1COC(=O)[C@@H](C)NC(=O)CC=C[C@@H](C)[C@H](NS(=O)(=O)c2ccc(C)cc2)COC(=O)[C@H](C)NC(=O)CC=C[C@H]1C,0.69 (inactive),-0.145,0.079 (inactive),-0.121 (inactive),-0.361 (inactive),-0.0378 (inactive),-0.363,0.931 (inactive),0.649 (inactive),-0.165
C=COC[C@@H]1CN2[C@@H](CC[C@@H](C)[C@@H]2c2ccc(Br)cc2)C(=O)O1,-0.778 (inactive),-0.0984,2.08 (inactive),-0.0728 (inactive),0.429 (inactive),-0.959 (inactive),0.993,0.723 (inactive),-0.595 (inactive),-1.14
CCOC(=O)[C@H](CC(C)C)NC(=O)CCC1CC(OC(=O)NCc2cccc3ccccc23)CC2(CCCC(COC(=O)NCc3cccc(C(F)(F)F)c3)O2)O1 (stereo not given in full),0.366 (inactive),-0.144,-0.406 (inactive),-0.0787 (inactive),0.976 (inactive),0.613 (inactive),0.273,0.176 (inactive),0.794 (inactive),0.259
CO[C@H]1COC(=O)CC=C[C@@H](C)[C@H](OC)COC(=O)CCC[C@@H]1C,0.398 (inactive),-0.216,-0.674 (inactive),-1.22 (inactive),-0.518 (inactive),-2.08 (inactive),-0.0645,0.00516 (inactive),0.612 (inactive),0.863
COC(=O)CC=C[C@@H](C)[C@@H](C=NO[C@H](C)c1cn([C@H](CO)Cc2ccccc2)nn1)OC,-0.36 (inactive),-0.104,0.727 (inactive),0.0995 (inactive),-0.721 (inactive),0.0239 (inactive),-0.505,0.824 (inactive),0.541 (inactive),0.299
CC(C)=CCCC(C)=CCON=C1C[C@@H](O)[C@@H](O)[C@@H]2[C@@H]3C(=O)N(c4cccc(Oc5ccccc5)c4)C(=O)[C@@H]3CC[C@@H]12,-1.15 (inactive),-0.0501,3.39 (inactive),-0.298 (inactive),1.24 (inactive),-2 (inactive),0.313,-1.33 (inactive),-0.237 (inactive),-3.35
COC(=O)CC=C[C@@H](C)[C@@H](C=NO[C@@H](C)c1cn([C@H](CO)Cc2ccccc2)nn1)NS(=O)(=O)c1ccc(C)cc1,0.264 (inactive),0.196,0.507 (inactive),-1.66 (inactive),-0.598 (inactive),-1.93 (inactive),1.85,-0.575 (inactive),0.328 (inactive),0.17
CCOC(=O)[C@H](CC(C)C)NC(=O)CCC1CC(OC(=O)NCc2ccc3c(c2)OCO3)CC2(CCCC(COC(=O)NCC3CCCCC3)O2)O1 (stereo not given in full),0.192 (inactive),0.237,1.35 (inactive),0.0043 (inactive),-0.116 (inactive),-0.0704 (inactive),0.542,-0.541 (inactive),0.563 (inactive),0.61
CC(CCN1CCCc2nc(C)c(C)cc21)=NO[C@@H](C)c1cc(-c2c(C)cc(C)cc2C)no1,1.22 (inactive),0.0402,3.44 (inactive),0.762 (inactive),1.35 (inactive),0.465 (inactive),0.124,-1 (inactive),-0.469 (inactive),0.221
O=C1C[C@@H](O)[C@@H](O)[C@@H]2[C@@H]3C(=O)N(C[C@@H]4CCCO4)C(=O)[C@@H]3CC[C@@H]12,0.668 (inactive),-0.284,0.786 (inactive),-0.191 (inactive),1 (inactive),-0.0672 (inactive),0.381,-1.38 (inactive),0.529 (inactive),0.624
CCCCc1nc2c(c3c1C[C@H](C)OC3)CN(CCOc1ccccc1)CC2,0.19 (inactive),-0.0186,1.3 (inactive),-0.611 (inactive),0.128 (inactive),-0.421 (inactive),1.86,-0.201 (inactive),0.25 (inactive),0.747
COC(=O)[C@@H]1CC[C@@H](C)[C@H](c2ccc(Br)cc2)N1,-0.394 (inactive),0.0962,0.121 (inactive),-0.0391 (inactive),-0.242 (inactive),-0.191 (inactive),0.333,-3.29 (inactive),-0.185 (inactive),-0.781
CC(C)CON=C1C[C@@H](O)[C@@H](O)[C@@H]2[C@@H]3C(=O)N(C4CCCCC4)C(=O)[C@@H]3CC[C@@H]12,-1.24 (inactive),-0.0662,-0.133 (inactive),-0.346 (inactive),-0.383 (inactive),-0.0384 (inactive),-0.354,1 (inactive),-1.59 (inactive),-0.143
CO[C@@H]1COC(=O)CC=C[C@@H](C)[C@@H]2C=C[C@H](O)[C@@H](COC(=O)CC=C[C@H]1C)O2,0.988 (inactive),-0.0984,0.872 (inactive),-0.28 (inactive),0.178 (inactive),-0.213 (inactive),1.2,0.262 (inactive),1.18 (inactive),0.589
O=C1C[C@@H](O)[C@@H](O)[C@@H]2[C@@H]3C(=O)N(C[C@@H]4CCCO4)C(=O)[C@@H]3CC[C@H]12,0.555 (inactive),-0.0969,0.651 (inactive),0.461 (inactive),-0.406 (inactive),0.376 (inactive),-0.0289,-0.453 (inactive),-0.111 (inactive),-0.0473
C[C@@H]1C=CCC(=O)OC[C@H]2O[C@@H](C=C[C@@H]2O)[C@H](C)C=CCC(=O)OC1,0.625 (inactive),-0.106,0.119 (inactive),-1.48 (inactive),-0.71 (inactive),-2.02 (inactive),1.61,-0.601 (inactive),0.346 (inactive),0.58
O=c1n(Cc2cc3c(cc2Cl)OCO3)c(=O)n2n1CC[C@@H]1C(=NOCc3ccccc3)[C@H]3O[C@H]3[C@@H](O)[C@@H]12,0.112 (inactive),-0.055,0.99 (inactive),-1.13 (inactive),0.434 (inactive),-2.49 (inactive),1.63,-0.641 (inactive),0.153 (inactive),0.615
COc1ccc(O[C@H]2C=C[C@@H](c3ccccc3)O[C@@H]2CON=C(C)CCC(=O)OC[C@H]2O[C@H](c3ccccc3)C=C[C@@H]2Oc2ccc(OC)cc2)cc1,0.274 (inactive),0.64,0.99 (inactive),0.328 (inactive),0.104 (inactive),0.464 (inactive),-0.661,-0.2 (inactive),0.988 (inactive),-0.925
CC(C)=CCCC(C)=CCON=C1C[C@@H](O)[C@@H](O)[C@@H]2[C@@H]3C(=O)N(c4ccc(F)cc4F)C(=O)[C@@H]3CC[C@H]12,-0.061 (inactive),0.173,13.7 (active),0.545 (inactive),2.8 (inactive),-0.87 (inactive),-0.0997,-0.0501 (inactive),-1.83 (inactive),-4.58
C[C@H](ON=C1[C@H]2CCn3c(=O)n(-c4ccccc4)c(=O)n3[C@H]2[C@H](O)[C@@H]2O[C@H]12)c1cn([C@H](CO)Cc2ccccc2)nn1,0.699 (inactive),0.0502,0.463 (inactive),-0.426 (inactive),-0.089 (inactive),-0.0498 (inactive),-0.52,-0.094 (inactive),0.535 (inactive),0.346
COc1ccc(COC(=O)NN=C2C[C@@H](O)[C@@H](O)[C@@H]3[C@@H]4C(=O)N(c5cccc(Oc6ccccc6)c5)C(=O)[C@@H]4CC[C@@H]23)cc1,-0.367 (inactive),0.347,4.54 (inactive),1.2 (inactive),1.28 (inactive),0.181 (inactive),-0.313,1.32 (inactive),0.56 (inactive),1.02
